DRD3 antagonist – qHTS of D3 Dopamine Receptor Antagonist: qHTS; D3R cells, DiscoveRx beta-arrestin luminescence, antagonist mode; hits give low values; max response, negative = inhibition, %; 2.5% of 360,000 active; AID 652054, 2013; in the data active means max response below about -50%; inconclusive means no clear call, values can overlap the other calls; further: on the % scale 0 is the no-effect control and ±100 the full control effect
Target sequence (P35462 whole entry, looked up): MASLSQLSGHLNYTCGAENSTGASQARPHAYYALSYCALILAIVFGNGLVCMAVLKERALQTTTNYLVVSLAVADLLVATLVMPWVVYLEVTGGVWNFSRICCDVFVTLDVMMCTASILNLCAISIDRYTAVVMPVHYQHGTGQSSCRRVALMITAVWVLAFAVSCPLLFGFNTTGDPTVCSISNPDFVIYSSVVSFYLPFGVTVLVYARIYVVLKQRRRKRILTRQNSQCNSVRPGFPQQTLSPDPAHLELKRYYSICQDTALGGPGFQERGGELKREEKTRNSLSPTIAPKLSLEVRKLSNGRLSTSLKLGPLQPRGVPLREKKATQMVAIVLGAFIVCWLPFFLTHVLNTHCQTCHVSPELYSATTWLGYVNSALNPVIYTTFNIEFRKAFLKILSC
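Cells expressing the human receptor were seeded at 1500 cells/well, incubated overnight at 37 degrees C in 5% CO2, then exposed to library compounds with dopamine controls for 90 minutes at 37 degrees C before luminescent detection.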
RGS4 inhibitor – Inhibitors of Regulator of G Protein Signaling (RGS) 4: qHTS; Potency, µM (titrated, usually from 114 µM), for the others: at the top dose activity change, negative = inhibition, usual class: inhibitors; Transcreener GDP fluorescence polarization, RGS4-accelerated GTP hydrolysis; 0.039% of 390,000 active; Regulator of G-protein signaling 4 (Homo sapiens), P49798; active means well fitted inhibition curve with a large enough effect; inconclusive means small, poorly fitted or top-dose-only effect; inactive means no such curve, though single readings can be large or run the other way; further: potency means the concentration at half of the fitted maximal effect; on the % scale 0 is the no-effect control and ±100 the full control effect; nearly all actives have a fitted effect of over 75% in size
Target sequence (P49798 whole entry, looked up): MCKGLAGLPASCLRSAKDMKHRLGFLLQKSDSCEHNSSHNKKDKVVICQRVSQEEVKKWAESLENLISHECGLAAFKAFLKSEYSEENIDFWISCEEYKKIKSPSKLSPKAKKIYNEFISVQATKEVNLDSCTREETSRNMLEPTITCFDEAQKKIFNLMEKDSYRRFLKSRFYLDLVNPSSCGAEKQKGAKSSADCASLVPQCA
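MLSMR compounds (23 nl, pin-transferred) preincubated 10 min at room temperature with a 500nM (2x) first reagent, then RGS4 at 900nM (2x) plus Transcreener GDP mix added; fluorescence polarization (620/688 nm) read before and after 90 min at 30 °C.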
D3 ag – qHTS of D3 Dopamine Receptor Agonist: qHTS | D(3) dopamine receptor (Homo sapiens), P35462 | D3R DiscoveRx beta-arrestin cells, luminescence, 90 min | max activation, % | 0.58% of 410,000 active | AID 652048, 2013; in the data active means max activation above about 30%; further: 0% is about no effect
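Cells at 1500/well, incubated overnight, then treated with pinned compounds (dopamine as control) for 90 min at 37 degrees C. DiscoveRx reagent added for 30 - 60 minutes at room temperature; luminescence read.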
uPA surface inh – qHTS for Inhibitors of Cell Surface uPA Generation; cell surface uPA generation assay, qHTS; Potency, µM (titrated, usually from 38.3 µM), without a hit: at the highest dose activity change, negative = inhibition, usual class: inhibitors; 0.31% of 330,000 active; active means well fitted inhibition curve with a large enough effect; inconclusive means small, poorly fitted or top-dose-only effect; inactive means no such curve, though single readings can be large or run the other way; tested in mouse RAW 264.7 cells; further: potency means the concentration at half of the fitted maximal effect; on the % scale 0 is the no-effect control and ±100 the full control effect; nearly all actives have a fitted effect of over 55% in size
Starred values were filed as active, the others as inactive; ! = repeats disagree; [ ] = dose if it differs, or a comment. Shown are actives, neighbours in structure and some others; about 3.1% of the full set was active somewhere.

What do the screens show for `Cc1ccc(-c2csc(NC(=O)c3cccc(N4C(=O)CCC4=O)c3)n2)o1`?
DRD3 antagonist: 16.7; RGS4 inhibitor: inconclusive; D3 ag: 0.6; uPA surface inh: 3.55µM*

How did Cc1ccc(S(=O)(=O)N2CCCCC2)cc1NC(=O)Cn1ncc(Cl)c(Cl)c1=O do in these assays?
DRD3 antagonist: -63.7*; RGS4 inhibitor: -24.1%; D3 ag: -19.7; uPA surface inh: inconclusive

Results for CC(O)[C@@H]1NC(=O)[C@H](Cc2ccccc2)NC(=O)[C@H](C(C)O)NC(=O)[C@H](CCCCN)NC(=O)[C@H](Cc2c[nH]c3ccccc23)NC(=O)[C@H](Cc2ccccc2)NC(=O)[C@H](Cc2ccccc2)NC(=O)[C@H](CC(N)=O)NC(=O)[C@H](CCCCN)NC(=O)[C@@H](NC(=O)CNC(=O)[C@H](C)N)CSSC[C@@H](C(=O)O)NC(=O)[C@H](CO)NC1=O (some centres not stated) ?
D3 ag: -4.9

Results for c1ccc(-c2nc3ccccc3[nH]2)cc1 ?
DRD3 antagonist: -93.6*; RGS4 inhibitor: 23.1%; D3 ag: -26.3; uPA surface inh: inconclusive

How did CC1(C(=O)NS(=O)(=O)c2cccc(Cl)c2)CCN1C(=O)C1CCCCC1 (configuration not stated) do in these assays?
DRD3 antagonist: inconclusive; D3 ag: 2.8

What do the screens show for `Fc1ccc(-n2cc(-c3ccccc3)c3c(N4CCOCC4)ncnc32)cc1`?
DRD3 antagonist: inconclusive; RGS4 inhibitor: -3.6%; D3 ag: -11.2; uPA surface inh: 7.0%

Results for COc1cccc2sc3cc(C#CC4(O)CCCCC4)ccc3c(=O)c12 ?
DRD3 antagonist: 203.2; RGS4 inhibitor: -25.7%; D3 ag: 63.4*; uPA surface inh: inconclusive

What do the screens show for `Cc1ccc(O)c(N=Cc2cc(Cc3ccccc3)cc([N+](=O)[O-])c2O)c1`?
DRD3 antagonist: inconclusive; RGS4 inhibitor: inconclusive; D3 ag: 10.1; uPA surface inh: -13.1%

Results for CCOC(=O)CN(c1ccccn1)S(=O)(=O)c1ccccc1 ?
DRD3 antagonist: 17.2; RGS4 inhibitor: -2.5%; D3 ag: 6.8; uPA surface inh: 1.6%

Results for O=C(NC1CCN(Cc2ccc(Cl)cc2Cl)CC1)c1ccccc1 ?
DRD3 antagonist: -78.0*; RGS4 inhibitor: -15.0%; D3 ag: -19.3; uPA surface inh: -4.8%

Results for CSCCC(C(=O)Nc1c(C)cccc1C)n1c(-c2cc(C)cs2)nc2ccccc21 (configuration not stated) ?
DRD3 antagonist: -65.7*; D3 ag: -20.7

How did Cc1[nH]n(-c2ccccc2)c(=O)c1C=Nc1cccc2cccnc12 do in these assays?
DRD3 antagonist: -86.8*; RGS4 inhibitor: -11.8%; D3 ag: -20.3; uPA surface inh: -6.0%

Results for COc1ccc(CN2CCCCCC2)c(C)c1C ?
DRD3 antagonist: -75.2*; RGS4 inhibitor: -5.0%; D3 ag: -35.7

Results for COc1ccc(OCCN2CCC(C(=O)NC(c3ccc(F)cc3)c3ncccc3C)CC2)cc1 (configuration not stated) ?
DRD3 antagonist: -85.3*; D3 ag: -13.8

How did CNCCCCOc1ccccc1-c1ccccc1 do in these assays?
DRD3 antagonist: -75.9*; RGS4 inhibitor: 15.6%; D3 ag: -28.1; uPA surface inh: -0.9%

Results for COCCCNC(=O)CSc1nc2cc3c(cc2c(=O)n1CCCCCC(=O)NCc1ccc(OC)cc1)OCO3 ?
RGS4 inhibitor: 7.7%; D3 ag: 7.3

Results for NNCCc1ccccc1 ?
DRD3 antagonist: -112.7*; RGS4 inhibitor: inconclusive; D3 ag: -20.6; uPA surface inh: 3.7%

How did Cc1ccc(CN2CCN(CCCn3cnc4c(OCc5ccccc5)ncnc43)CC2)cc1 do in these assays?
DRD3 antagonist: -53.4*; RGS4 inhibitor: -11.6%; D3 ag: -63.9; uPA surface inh: -28.7%

What do the screens show for `Cc1ccc(CN(C(=O)COc2cccc([N+](=O)[O-])c2)c2ccccn2)cc1`?
RGS4 inhibitor: -20.3%; D3 ag: -5.2

What do the screens show for `O=C(Cc1ccccc1)N(Cc1cccnc1)c1nc2c(F)cccc2s1`?
RGS4 inhibitor: -12.1%; D3 ag: 0.0

What do the screens show for `COc1cc(OC)cc(C(=O)N(Cc2ccco2)Cc2cccs2)c1`?
RGS4 inhibitor: -3.9%

How did O=C1C(=C(c2ccccc2)N2CCOCC2)Cc2ccccc21 do in these assays?
DRD3 antagonist: -124.7*; D3 ag: -19.8

Results for CCOc1ccc(C)cc1S(=O)(=O)n1nc(C)cc1C ?
DRD3 antagonist: -6.7; RGS4 inhibitor: -3.2%; D3 ag: 15.9; uPA surface inh: -0.9%

Results for CCOc1cc(C(=O)NCCc2csc(-c3ccc(C)cc3)n2)cc(OCC)c1OCC ?
RGS4 inhibitor: 0.5%; D3 ag: -8.0

How did CCc1ccc(NC(=O)Cn2ccn(-c3ccc(C)c(C)c3)c(=O)c2=O)cc1 do in these assays?
RGS4 inhibitor: -19.4%; D3 ag: -3.0

What do the screens show for `COc1ccc(-c2csc(Nc3cccc(C)n3)n2)cc1C`?
DRD3 antagonist: 9.0; RGS4 inhibitor: -13.4%; D3 ag: 41.5*; uPA surface inh: -1.9%

How did Cc1ncoc1C(=O)NC1CCCc2c1cnn2-c1cc(F)cc(F)c1 (configuration not stated) do in these assays?
DRD3 antagonist: 12.9; D3 ag: 7.4

What do the screens show for `CSc1nc(N2CCN(Cc3ccc4c(c3)OCO4)CC2)c2ccccc2n1`?
DRD3 antagonist: -64.3*; RGS4 inhibitor: 16.9%; D3 ag: -2.3; uPA surface inh: 2.4%

Results for O=C(Nc1cccnc1)c1cc(-c2ccccc2O)on1 ?
DRD3 antagonist: -18.6; RGS4 inhibitor: 23.4%; D3 ag: -2.4; uPA surface inh: -29.6%

How did COc1ccc(S(=O)(=O)NNC(=O)c2cccs2)cc1 do in these assays?
DRD3 antagonist: 8.7; RGS4 inhibitor: 21.6%; D3 ag: 4.2; uPA surface inh: -3.5%

What do the screens show for `Cn1cnc([N+](=O)[O-])c1S(=O)(=O)c1cccc(Cl)c1`?
DRD3 antagonist: -92.1*; RGS4 inhibitor: 1.4%; D3 ag: -12.5; uPA surface inh: inconclusive

What do the screens show for `O=C1C=C(NCc2ccccc2)CCC1`?
DRD3 antagonist: 10.9; RGS4 inhibitor: 17.5%; D3 ag: 9.9; uPA surface inh: 10.8%

How did O=S1(=O)N=C(N2CCN(Cc3ccc4c(c3)OCO4)CC2)c2ccccc21 do in these assays?
DRD3 antagonist: -80.8*; RGS4 inhibitor: 25.0%; D3 ag: -18.1; uPA surface inh: 5.0%

What do the screens show for `O=C(Cc1csc(N2CCOCC2)n1)N/N=C/c1ccc(O)c(O)c1O`?
DRD3 antagonist: -57.4*; RGS4 inhibitor: inconclusive; D3 ag: -13.0; uPA surface inh: 2.0%

What do the screens show for `COCCNC(=O)c1noc2c1CCc1cc(OC)ccc1-2`?
DRD3 antagonist: inconclusive; RGS4 inhibitor: -3.6%; D3 ag: 10.9

What do the screens show for `Cc1nn(CCC(=O)NCc2ccc(Cl)cc2)c(=O)c2nn(-c3ccccc3)c(C)c12`?
RGS4 inhibitor: 15.0%; D3 ag: 56.6*

How did Cc1oc(-c2nc3ccccc3n2C)cc1C(=O)c1ccccc1 do in these assays?
DRD3 antagonist: -60.2*; RGS4 inhibitor: inconclusive; D3 ag: 2.6; uPA surface inh: -6.3%

From PubChem BioAssay
